Pf growth 48h: Primary qHTS for delayed death inhibitors of the malarial parasite plastid, 48 hour incubation. P. falciparum luciferase growth in erythrocytes, 48 h. Potency, µM (doses to about 28.7 µM), hits mostly inhibitors. hit rate 5.9% among 310,000
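Erythrocytes infected with P. falciparum carrying an integrated firefly luciferase reporter (2% hematocrit, 0.1% parasitemia final) were exposed to compounds in RPMI 1640 with 0.5% Albumax at 37 C, 5% CO2. Growth inhibition was scored as reduced luminescence.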
HCV inhibitor: qHTS Assay for Inhibitors of Hepatitis C Virus (HCV); Huh7.5.1 HCVcc-Cre infection, luciferase reporter, 44 h; Potency, µM (highest dose often 41.8 µM), hits mostly inhibitors; hit rate 3.4% among 340,000; AID 651820, 2012
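Infectious HCVcc-Cre (~0.5 moi) was added to cells just after compound, with cells seeded 4 h earlier at 1,000 per well. Luciferase activity after 44 h culture reported infection; substrate was incubated 15 min at room temperature before reading.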
Pf growth 96h: Primary qHTS for delayed death inhibitors of the malarial parasite plastid, 96 hour incubation; P. falciparum luciferase reporter growth, 96 h; Potency, µM (titrated, usually from 28.7 µM), actives largely listed as inhibitors; hit rate 6.9% among 320,000; AID 504834, 2011
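Two parasite generations (96 h, 37 C, 5% CO2) of compound exposure in infected erythrocytes (0.05% parasitemia, 2% hematocrit). Luciferase-reporter P. falciparum; decreased luminescence indicates inhibited growth, aimed at apicoplast-acting delayed death.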
SARS PLP yeast: qHTS of Yeast-based Assay for SARS-CoV PLP; hit rate 0.19% among 330,000; AID 485353, 2010; Potency, µM (series often up to 32.9 µM), usual class: activators; S. cerevisiae expressing SARS-CoV PLpro, growth rescue; calls by dose curve; further: nearly all actives have a fitted effect of over 55% in size
Sm TGR inh: qHTS Assay for the Inhibitors of Schistosoma Mansoni Peroxiredoxins; Schistosoma mansoni thioredoxin glutathione reductase (TGR), Q962Y6; purified TGR, DTNB reduction, TNB absorbance 405 nm; Potency, µM (top dose mostly 114 µM), usual class: inhibitors; hit rate 3% among 360,000; further: nearly all actives have a fitted effect of over 60% in size
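First, TGR (20 nM dispensed) and NADPH were mixed with compound. Second, a 15 min room-temperature incubation followed. Third, further NADPH and then DTNB were added to start the reaction. Finally, TNB absorbance was monitored kinetically.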
HCMV antiviral: qHTS Assay for inhibitors of the human cytomegalovirus (HCMV). HFF cells, HCMV-luciferase reporter, 72 h; stronger effect = lower value. activity change, negative = inhibition, % at 57.5 µM. hit rate 4.5% among 410,000. AID 1259415, 2018; in the data active means activity change below about -60%; inconclusive means no clear call, values can overlap the other calls; inactive means above about -39%
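Inhibition of viral replication was scored as loss of reporter luminescence in HFFs infected with HCMV-luciferase (MOI 1 PFU/cell) for 72 h; compounds tested at 2 doses, normalized to buffer and Salinomycin controls.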
A number is an active result. The list is not random: actives were taken first. Their share in the collection is about 15%. Unless noted, the call rests on the fitted dose curve; in most records, active means well fitted curve in the direction sought with a large enough effect; inconclusive means small, poorly fitted or top-dose-only effect, or another doubt; inactive means no such curve, though single readings can be large; an effect the other way counts as inactive or inconclusive.

Results for CCOC(=O)c1cc2c(=O)n3ccccc3nc2n(Cc2ccco2)c1=NC(=O)c1ccccc1OCC ?
Pf growth 48h: inconclusive; HCV inhibitor: inconclusive; Pf growth 96h: inactive; SARS PLP yeast: inactive; Sm TGR inh: inconclusive; HCMV antiviral: inactive

What do the screens show for `Cc1cccc(N2C(=O)/C(=C/c3ccc(CN(CCC#N)S(C)(=O)=O)o3)C(=O)NC2=S)c1`?
Pf growth 48h: inactive; HCV inhibitor: inactive; SARS PLP yeast: inactive; Sm TGR inh: 8.9µM; HCMV antiviral: inactive

Results for CC1(C)CC(=O)C(C(c2cccnc2)C2C(=O)CC(C)(C)CC2=O)C(=O)C1 ?
HCV inhibitor: inactive; Pf growth 96h: inactive; SARS PLP yeast: inactive; Sm TGR inh: inactive; HCMV antiviral: inactive

What do the screens show for `O=C(COc1cccc2ccccc12)NNC(=O)c1cnccn1`?
Pf growth 48h: inconclusive; HCV inhibitor: inactive; Pf growth 96h: inconclusive; SARS PLP yeast: inactive; Sm TGR inh: inactive; HCMV antiviral: inactive

How did Cc1ccc(-n2c(C)cc(C(=O)CN3CCCCC3)c2C)cc1 do in these assays?
Pf growth 48h: inconclusive; HCV inhibitor: inconclusive; Pf growth 96h: inconclusive; SARS PLP yeast: inactive; Sm TGR inh: inactive; HCMV antiviral: inactive

What do the screens show for `CCN(C1CCCCC1)S(=O)(=O)c1ccc(S(=O)(=O)N2CCN(CCC#N)CC2)cc1`?
Pf growth 48h: inconclusive; HCV inhibitor: inactive; Pf growth 96h: 6.6µM; SARS PLP yeast: inactive; Sm TGR inh: inactive; HCMV antiviral: inactive

What do the screens show for `O=C(NC1CCCC1)c1nc(-c2ccco2)oc1-c1ccccc1`?
HCMV antiviral: inactive

What do the screens show for `O=C(Nc1ccc(OC(F)F)cc1)Nc1cccc(C(F)(F)F)c1`?
HCV inhibitor: inconclusive; Pf growth 96h: 5.22µM; SARS PLP yeast: inactive; Sm TGR inh: inactive; HCMV antiviral: -79.9

Results for O=C(Cn1cc[n+](CC(=O)c2ccccc2)c1)c1ccccc1 ?
Pf growth 48h: 1µM; HCV inhibitor: inactive; Pf growth 96h: inconclusive; SARS PLP yeast: inactive; Sm TGR inh: inactive; HCMV antiviral: inactive

How did Cc1cc(NC(=O)CSc2nc3c([nH]c4ccccc43)c(=O)n2-c2cccc(C(F)(F)F)c2)no1 do in these assays?
Pf growth 48h: 11.7µM; HCV inhibitor: inconclusive; Pf growth 96h: 9.28µM; SARS PLP yeast: inactive; Sm TGR inh: inactive

How did COc1ccc(C(=O)NCc2oc(-c3ccccc3)cc2C(=O)O)cc1 do in these assays?
Pf growth 48h: inactive; HCV inhibitor: inactive; SARS PLP yeast: inactive; Sm TGR inh: inconclusive; HCMV antiviral: -86

Results for Cc1c(N=Nc2c(O)n(-c3ccc(Br)cc3)c(=O)[nH]c2=O)c(=O)n(-c2ccccc2)n1C ?
Pf growth 48h: inactive; HCV inhibitor: inactive; Pf growth 96h: inactive; SARS PLP yeast: inactive; Sm TGR inh: 10µM; HCMV antiviral: inactive

Results for CC(Cc1cccs1)NC(=O)Nc1ccccc1 (configuration not stated) ?
Pf growth 48h: inactive; HCV inhibitor: inactive; Pf growth 96h: 2.94µM; SARS PLP yeast: inactive; Sm TGR inh: inactive; HCMV antiviral: inactive

What do the screens show for `Cc1ccc(OCC(=O)Nc2ccc(C(=O)Nc3ccccc3C(=O)O)cc2)cc1C`?
HCMV antiviral: inactive

How did COc1cc(C(=O)OCCN2CCOCC2)cc(OC)c1OC do in these assays?
Pf growth 48h: inactive; HCV inhibitor: inactive; Pf growth 96h: inactive; SARS PLP yeast: inactive; Sm TGR inh: inactive; HCMV antiviral: inactive

What do the screens show for `Cc1ccc(-c2sc(C(=O)Nc3ccc(Br)cc3)cc2CC(=O)O)cc1`?
Sm TGR inh: inactive; HCMV antiviral: inactive

What do the screens show for `S=C(NCc1ccco1)Nc1ccc(Oc2ccc(Cl)cc2)cc1`?
Pf growth 48h: inconclusive; HCV inhibitor: inactive; Pf growth 96h: inconclusive; SARS PLP yeast: inactive; Sm TGR inh: inactive; HCMV antiviral: -60
